# Sampled rows, rich in hits. Any-hit rate of the full collection: about 9.5%.
# Pf growth 48h: inhibits P. falciparum growth in the first generation, 48 h | P. falciparum luciferase growth in erythrocytes, 48 h | Potency, µM (series often up to 28.7 µM), for the others: top-dose activity change, negative = inhibition, hits mostly inhibitors | hit rate 5.9% among 310,000 | AID 504832; active means well fitted inhibition curve with a large enough effect; inconclusive means small, poorly fitted or top-dose-only effect, or another doubt; inactive means no such curve, though single readings can be large or run the other way; further: on the % scale 0 is the no-effect control and ±100 the full control effect
#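 Compounds are pin-transferred into medium, infected erythrocytes (2% hematocrit, 0.1% parasitemia final) are added, and plates sit one parasite generation at 37 C in 5% CO2. Detection reagent is then added and luminescence measured.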
# Pf growth 96h: P. falciparum growth inhibition at 96 hour, primary screen for plastid delayed-death inhibitors; P. falciparum luciferase reporter growth, 96 h; Potency, µM (doses to about 28.7 µM), without a hit: at the top dose activity change, negative = inhibition, usual class: inhibitors; hit rate 6.9% among 320,000; AID 504834; active means well fitted inhibition curve with a large enough effect; inconclusive means small, poorly fitted or top-dose-only effect, or another doubt; inactive means no such curve, though single readings can be large or run the other way; further: on the % scale 0 is the no-effect control and ±100 the full control effect
#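 P. falciparum expressing integrated firefly luciferase grown in erythrocytes (2% hematocrit, 0.05% parasitemia final) with compounds for 96 hours at 37 C, 5% CO2. Growth inhibition read as loss of luminescence after adding luciferase detection reagent.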
# RE007 growth inh: less growth of the S. pombe RE007 Vpr strain | hit rate 0.21% among 360,000 | S. pombe RE007 Vpr strain, BacTiter-Glo ATP luminescence, 24 h | AID 651644 | Potency, µM (top dose mostly 92.2 µM), for inactives: top-dose activity change, negative = less growth, usual class: inhibitors; active means well fitted falling curve with a large enough effect; inconclusive means small, poorly fitted or top-dose-only effect; inactive means no such curve, though single readings can be large or run the other way; further: on the % scale 0 is the no-effect control and ±100 the full control effect; nearly all actives have a fitted effect of over 50% in size
#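 Fission yeast strain RE007, carrying one chromosomally integrated HIV-1 vpr copy, was seeded at OD 0.01 in PMG+AL medium with 23 nL pinned compound. After 24 h at 30 °C and 99% humidity, viability was read by BacTiter-Glo luminescence.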
# NS1 function inh: inhibitors of influenza NS1 protein function; Potency, µM (titrated, usually from 46.1 µM), for inactives: at the highest dose activity, positive = more growth; hit rate 0.4% among 270,000; AID 2326; further: actives are rising curves; nearly all actives have a fitted effect of over 50% in size
#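 OD600 was taken as the measure of yeast growth restored by compound in an NS1-expressing S. cerevisiae strain. Cells had been washed out of glucose medium and diluted 1:100 into galactose -URA medium, pH 6.0.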
# SARS PLpro yeast: inhibitors of SARS-CoV papain-like protease in yeast; S. cerevisiae expressing SARS-CoV PLpro, growth rescue; Potency, µM (series often up to 32.9 µM), for the others: at the highest dose activity, positive = growth rescue, most hits filed as activators; hit rate 0.19% among 330,000; further: 0% is about no effect; nearly all actives have a fitted effect of over 55% in size
# * = called active by the depositor; ? = inconclusive; . = no result given; ! = a repeat was not active; [ ] = another dose, or the depositor's remark. Unless noted, the call rests on the fitted dose curve. Potency means the concentration at half of the fitted maximal effect.
SMILES,Pf growth 48h,Pf growth 96h,RE007 growth inh,NS1 function inh,SARS PLpro yeast
Cc1nc(-c2cc(-c3nc(-c4ccc(C(F)(F)F)cc4)no3)no2)cs1,0.66µM*,3%,1%,6%,1%
COc1cccc(CNS(=O)(=O)c2ccccc2Br)c1OC,.,.,6%,.,.
c1csc(-c2nc(NCC3CCCO3)c3ccccc3n2)c1 (stereo unspecified),-10%,?,-7%,-44%,-11%
CCCCCCN(C(=O)CCCCCN1C(=O)NC(c2ccc([N+](=O)[O-])cc2)C(C(=O)OCc2ccccc2)=C1C)C(C(=O)NCCCC)C1CCCCC1 (stereo unspecified),.,.,4%,.,1%
O=C(CN1CCC(NC(=O)c2ccco2)CC1)Nc1cccc2ccccc12,?,10µM*,-4%,-5%,6%
CCO[C@H]1OC(C(=O)N2CCN(Cc3ccc4c(c3)OCO4)CC2)=C[C@@H](c2csc3ccccc23)[C@@H]1CCCO,12µM*,?,-1%,-11%,1%
Cc1ccc(S(=O)(=O)c2cc3ccccc3nc2N)cc1,?,9.3µM*,-11%,.,5%
COc1ccc(-n2c(-c3ccccc3)c[n+]3c2CCC3)cc1,?,?,9%,0%,2%
Cc1ccc(-c2nn3c(-c4ccccc4)nnc3o2)cc1,.,.,-3%,.,.
O=C(CN1C(=O)NC(CCc2ccccc2)C1=O)Nc1ccc(F)c(F)c1F (stereo unspecified),.,.,13%,.,2%
CN(C)c1ccc(C(=O)Nc2ccc(S(=O)(=O)NC3=NCCCCC3)cc2)cc1,?,12µM*,7%,-15%,16%
Cc1cc(S(=O)(=O)N2CCCC2)ccc1OCC(=O)NCc1ccccn1,-11%,-1%,-6%,-5%,-2%
Cc1ccc(NC(=O)COC(=O)c2cc(=O)c3ccccc3o2)cc1F,-11%,31%,6%,.,-18%
COC(=O)C1=CN(C(C)C)C=C(C(=O)OC)C1c1cccc(OC)c1,?,122%,-7%,-15%,-1%
O=C(C1CCC(CNS(=O)(=O)c2cccc3cccnc23)CC1)N1CCCC1 (stereo unspecified),-2%,13µM*,11%,0%,7%
COc1ccc(NC(=O)c2sc3nc(C)nc(N4CCN(c5ccccn5)CC4)c3c2C)cc1Cl,1.9µM*,-23%,5%,-23%,-3%
COc1cccc(CSc2ccc(S(=O)(=O)N3CCOCC3)cc2C(=O)NCC2CCCO2)c1OC (stereo unspecified),?,-4%,-15%,.,2%
CCOCCCNS(=O)(=O)c1cc(Br)cc2c1N(C(=O)C1CC1)CC2,?,33%,6%,-3%,-3%
Cn1cnnc1SCC(=O)Nc1ccc(OC(F)F)cc1,13µM*,-4%,-4%,.,3%
CCOC(=O)CSc1nc2c(sc(=S)n2-c2ccccc2OC)c(=O)n1Cc1ccco1,?,9%,-25%,16%,17%
COc1ccc(CN2CCN(CCc3ccccc3)C(CCO)C2)cc1Cn1cncn1 (stereo unspecified),5.2µM*,?,16%,-2%,1%
COc1cc(-c2cccs2)cc(=O)c2c(C)oc(C)c12,?,12µM*,-3%,-13%,9%
CC(C)C(c1nnnn1C1CCCCC1)N1CCCc2ccccc21 (stereo unspecified),9.3µM*,-29%,4%,7%,-25%
COc1cccc(N2CCN(c3c4c(nc5ncnn35)CCC4)CC2)c1,?,13µM*,-10%,-2%,-2%
O=C(Nc1cccc(Cl)c1)C1CCCN(C2=NS(=O)(=O)c3ccccc32)C1 (stereo unspecified),?,-23%,8%,.,-1%
SMILES,Pf growth 48h,Pf growth 96h,RE007 growth inh,NS1 function inh,SARS PLpro yeast
O=C(NCCCNC(=O)c1cccnc1)c1ccc(Cl)cc1,-11%,7%,0%,9%,2%
Cc1ccc(NC(=O)Cn2c([N+](=O)[O-])cnc2C)cc1Cl,13%,49%,0%,5%,1%
O=C(c1ccccc1)c1ccc2n1CC[C@H]2C(=O)O,5%[12.8 µM],-8%[12.8 µM],.,.,.
Cn1c(=O)n(C)c2cc(N3CCOCC3)c(NC(=O)c3cccc(Cl)c3)cc21,0%,1.7µM*,6%,-9%,-1%
CN(CC(=O)Nc1ccc(Cl)c(C(F)(F)F)c1)C(=O)CCN1C(=O)C2CC=CCC2C1=O (stereo unspecified),-9%,-27%,-6%,.,-3%
Cc1c(Cl)cccc1NC(=O)C[C@H]1Sc2ccccc2NC1=O,.,.,.,0%,.
Clc1cncc(Cl)c1NNc1c2ccccc2nc2ccccc12,2.9µM*,25%,-10%,-10%,-5%
Cc1cccc(NC(=O)c2cc(-c3cccnc3)nc3c(C)cccc23)n1,11%,4.7µM*,12%,0%,-2%
CCN(CC)c1ccc(/C=c2\sc3nc4ccccc4n3c2=O)c(O)c1,8.3µM*,10µM*,1%,.,0%
CCOC(=O)CSc1nc2c(c(=O)n1-c1ccc(OCC)cc1)SCC2,-16%,.,-3%,9%,2%
COc1ccc(S(=O)(=O)N2CCCCCC2)cc1NC(=O)c1ccccc1,2%,?,-25%,5%,5%
COc1cc(/C=N\NC(=O)C2COc3ccccc3O2)cc(OC)c1O (stereo unspecified),?,-2%,8%,-12%,-1%
COC(=O)c1c(C)[nH]c(C(=O)COC(=O)CCc2ccc(OC)c(OC)c2)c1C,.,.,4%,.,.
CC1=C(C(=O)OC2CCCCC2)C(c2ccc(C)o2)C2=C(CC(C)(C)CC2=O)N1 (stereo unspecified),12µM*,-18%,-3%,10%,-1%
COc1ccc(CN(C)CC(O)COC(c2ccccc2)c2ccccc2)c(OC)c1OC (stereo unspecified),10µM*,?,1%,-15%,6%
O=C(C[C@@H]1C=C[C@H](NS(=O)(=O)c2ccccc2F)[C@@H](CO)O1)NCCCN1CCOCC1,.,.,3%,.,.
CN(C(=O)CCCOc1ccc2[nH]c(=O)ccc2c1)C1CCCCC1,?,0.6µM*,.,1%,.
Cc1ncn(-c2ccccc2O)c1C,.,.,.,0%,.
Cc1ccc(S(=O)(=O)N2CCN(C(=O)CSc3nnc(C)s3)C2)cc1,.,4.1µM*,-11%,-1%,5%
CN1CCN(C(=O)c2ccc3c(Cl)c4c(nc3c2)CCCC4)CC1,-30%,13µM*,2%,2%,1%
CCOc1cc(/C=C2\COc3ccccc3C2=O)ccc1OCC(=O)N(C)C,15µM*,?,-5%,6%,-10%
O=C1CC(N2CCC(c3nc4ccccc4[nH]3)CC2)C(=O)N1c1cccc(F)c1 (stereo unspecified),-8%[5.75 µM],32%,40µM*,.,-5%
Cc1ccccc1C(=O)N1CC(=O)Nc2ccc(F)cc2C1c1ccccc1 (stereo unspecified),?,9%,4%,2%,2%
